The values below come from PubChem BioAssay (NCATS).

Results filed as inconclusive are left out. Active and inactive are the calls of the source. The call rests on the fitted dose curve; in most records, active means well fitted curve in the direction sought with a large enough effect; inconclusive means small, poorly fitted or top-dose-only effect, or another doubt; inactive means no such curve, though single readings can be large; an effect the other way counts as inactive or inconclusive.

Assay [1] in a line: Quantitative High-Throughput drug screen in 47 multiple myeloma cell lines against the NCATS MIPE library collection: Karpas25_ECACC cell viability assay (AID 1918968; further: nearly all actives have a fitted effect of over 35% in size). The procedure, abridged: (§1)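 Myeloma cells (500 per well) were exposed to MIPE 4.0 compounds by pin transfer and incubated 48 hours at 37C, 5% CO2. Viability was read as ATP by CellTiter-Glo luminescence, normalised to DMSO (100%) and media-only (0%) wells.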

Assay [2] in a line: Quantitative High-Throughput drug screen in 47 multiple myeloma cell lines against the NCATS MIPE library collection: KMS12BM_JCRB cell viability assay (AID 1918971). Further: nearly all actives have a fitted effect of over 35% in size. The procedure, abridged: (§2)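 Relative luminescence from CellTiter-Glo served as the viability signal, referenced to DMSO-treated (100%) and cell-free medium (0%) controls. Treatment lasted 48 hours at 37C with 500 cells per well.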

A short description of assay [3]: Quantitative High-Throughput drug screen in 47 multiple myeloma cell lines against the NCATS MIPE library collection: KMS12PE_JCRB cell viability assay (AID 1918972). Further: nearly all actives have a fitted effect of over 30% in size. The procedure, abridged:
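Luminescent ATP measurement with CellTiter-Glo gives viability, scaled between DMSO-only wells (100%) and media-only wells (0%). Cells, 500 per well, faced library compounds for 48 hours at 37C.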

Assay [4] in a line: Quantitative High-Throughput drug screen in 47 multiple myeloma cell lines against the NCATS MIPE library collection: KMS26_JCRB cell viability assay (AID 1918975). Further: nearly all actives have a fitted effect of over 45% in size. The procedure, abridged: as §2
Assay [5] is described as follows: Quantitative High-Throughput drug screen in 47 multiple myeloma cell lines against the NCATS MIPE library collection: MOLP8_DSMZ cell viability assay (AID 1918977). Further: nearly all actives have a fitted effect of over 45% in size. The procedure, abridged:
(§3)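 qHTS format: cells plated (500/well), pin-dosed with MIPE 4.0 compounds, kept 48 h at 37 °C. Readout was CellTiter-Glo luminescence, median RLU.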

A short description of assay [6]: Quantitative High-Throughput drug screen in 47 multiple myeloma cell lines against the NCATS MIPE library collection: KMS20_JCRB cell viability assay (AID 1918973). Further: nearly all actives have a fitted effect of over 45% in size. The procedure, abridged: as §1
Assay [7] in a line: Quantitative High-Throughput drug screen in 47 multiple myeloma cell lines against the NCATS MIPE library collection: NCIH929_DSMZ cell viability assay (AID 1918978). Further: nearly all actives have a fitted effect of over 35% in size. The procedure, abridged:
as §3

Assay [8] can be described thus: Quantitative High-Throughput drug screen in 47 multiple myeloma cell lines against the NCATS MIPE library collection: MMM1_PLB cell viability assay (AID 1918976). Further: nearly all actives have a fitted effect of over 35% in size. The procedure, abridged:
as §3

Assay [9] can be described thus: Quantitative High-Throughput drug screen in 47 multiple myeloma cell lines against the NCATS MIPE library collection: KMS21BM_JCRB cell viability assay (AID 1918974). To be noted: ATP luminescence, 48 h; viability: at 45.8 µM (top of the series). The procedure, abridged:
as §1
Potency means the concentration at half of the fitted maximal effect.

As to `O=C(Nc1cccc(Cl)c1)Nc1ncc(CCNc2ncnc3ccsc23)s1`, the Potency in assay [1] was 18.7 µM (active); in [2] it was 6.62 µM (active); in assay [3] it was 0.662 µM (active); in [4], 2.64 µM (active); in assay [5], 3.72 µM (active).
`COc1ccc2c(c1)CC[C@H]1[C@@H]2CC[C@]2(C)[C@@H](NCCCCCCN3C(=O)C=CC3=O)CC[C@H]12`: the Potency result in assay [1], in [3], in [6] and in assay [7] was “inactive” each time.
With `N#CC(c1ccnc(NCCc2cccnc2)n1)c1nc2ccccc2s1` (stereo unspecified), the Potency is 7.43 µM (active) in assay [1]; 4.18 µM (active) in assay [3]; 14.8 µM (active) in assay [6]; 20.9 µM (active) in [8]; 7.43 µM (active) in [7]. The Potency entry in [5] was “inactive”.
Turning to `COc1ccc2nc3cc(Cl)ccc3c(Nc3cc(CN4CCCC4)c(O)c(CN4CCCC4)c3)c2n1`, the Potency was 14.8 µM (active) in assay [1]; 11.8 µM (active) in assay [2]; 16.6 µM (active) in [4]; 14.8 µM (active) in assay [8]; 16.6 µM (active) in [5].
As for `CC[C@H](C)n1cc(C)c2c(C(=O)NCc3c(C)cc(C)[nH]c3=O)cc(-c3ccc(N4CCNCC4)nc3)cc21`, the Potency was 23.5 µM (active) in assay [1] and 18.7 µM (active) in assay [6]. Besides, the Potency result in [3] was “inactive”.
As to `Cc1cc(-c2ncc(CC(=O)Nc3ccc(-c4cnccn4)cn3)cc2C)ccn1`, the Potency in assay [1] is 10.5 µM (active); in assay [2], 6.62 µM (active); in assay [9] it was 18.7 µM (active); in [8], 16.6 µM (active); in assay [7] it was 20.9 µM (active).
As for `O=C(O)c1nc(=O)[nH]c(=O)[nH]1`, the Potency result in assay [1], in [3] and in assay [4] was “inactive” each time.
As to `O=C1NC(=O)C(c2cnc3ccccn23)=C1c1cn2c3c(cccc13)CN(C(=O)N1CCOCC1)CC2`, the Potency in assay [1] was 0.001 µM (active); in assay [3] it was 0.001 µM (active); in assay [6] it was 3.72 µM (active); in assay [4], 0.0235 µM (active).
With `CCCCC[C@H](O)C=C[C@H]1[C@H](O)CC(=O)[C@H]1CCCCCCC(=O)O`, the Potency in assay [1] is 23.5 µM (active); in [8], 8.33 µM (active). For the same molecule, the Potency result in assay [3], in assay [4] and in [7] was “inactive” in each case.
With `C[C@H]1O[C@@H](n2cc(F)c(=O)[nH]c2=O)[C@H](O)[C@H]1O`, the Potency in assay [1] is 18.7 µM (active); in [2], 16.6 µM (active). In [7], the Potency entry is “inactive”.
In the case of `CN1CC(=O)NC1=NC(=O)Nc1cccc(Cl)c1`, the Potency is 5.26 µM (active) in assay [1]; 18.7 µM (active) in [4]; 20.9 µM (active) in assay [8]; 10.5 µM (active) in assay [5]; 16.6 µM (active) in assay [7]. Moreover, the Potency result in assay [3] is “inactive”.
Turning to `COc1cc2c(cc1OC)CC(=O)N(CCCN(C)C[C@H]1Cc3cc(OC)c(OC)cc31)CC2`, the Potency is 4.69 µM (active) in [1], 20.9 µM (active) in assay [3], 7.43 µM (active) in assay [8] and 0.332 µM (active) in [7].
Take `CO[C@H]1/C=C\O[C@@]2(C)Oc3c(C)c(O)c4c(O)c(c(C=NN5CCN(C6CCCC6)CC5)c(O)c4c3C2=O)NC(=O)C(C)=CC=C[C@H](C)[C@H](O)[C@@H](C)[C@@H](O)[C@@H](C)[C@H](OC(C)=O)[C@H]1C`: the Potency in assay [1] is 0.0235 µM (active); in assay [2] it was 6.62 µM (active); in [4], 20.9 µM (active); in assay [5], 8.33 µM (active); in assay [7], 0.105 µM (active).
Consider `CC(O)=C(C#N)C(=O)Nc1ccc(C(F)(F)F)cc1`, for which the Potency in assay [1] was 26.4 µM (active); in [2], 14.8 µM (active); in assay [4], 18.7 µM (active); in assay [8], 3.72 µM (active).
Turning to `COc1cc2c(cc1Cc1cccc(Cl)c1F)c(=O)c(C(=O)O)cn2[C@H](CO)C(C)C`, the Potency is 14.8 µM (active) in assay [1]; 6.62 µM (active) in assay [2]; 20.9 µM (active) in assay [4]; 16.6 µM (active) in assay [8]; 13.2 µM (active) in assay [5]; 18.7 µM (active) in assay [7].
As for `Nc1ncnc2c1c(-c1cccc(OCc3ccccc3)c1)cn2C1CC(CN2CCC2)C1` (stereo unspecified), the Potency in [1] is 1.18 µM (active); in assay [3], 16.6 µM (active); in [4], 4.69 µM (active); in [8], 2.96 µM (active); in [7], 0.418 µM (active).
With `O=C(NC[C@H](O)CO)c1ccncc1Nc1ccc(I)cc1F`, the Potency was 6.62 µM (active) in assay [1], 14.8 µM (active) in [3], 0.0526 µM (active) in [6] and 8.33 µM (active) in assay [7]. Besides, the Potency result in [8] was “inactive”.
Turning to `Cc1cc(C(C)Nc2ccccc2)c2nc(N3CCOCC3)cc(=O)n2c1` (stereo unspecified), the values for the Potency in assay [1] and in assay [3] were 4.18 µM (active) and 16.6 µM (active), respectively. The Potency result in assay [8] and in [5] was “inactive” throughout.
Turning to `CCc1cccc(CC)c1NC(=O)N1Cc2[nH]nc(NC(=O)c3ccc(N4CCN(C)CC4)cc3)c2C1`, the Potency is 13.2 µM (active) in assay [1]; 18.7 µM (active) in assay [2]; 3.72 µM (active) in [9]; 16.6 µM (active) in assay [5]; 16.6 µM (active) in assay [7]. The Potency entry in assay [8] was “inactive”.
With `CCCCN(CCCC)CC(O)c1cc(Cl)cc2c1-c1ccc(Cl)cc1C2=Cc1ccc(Cl)cc1` (stereo unspecified), the Potency was 23.5 µM (active) in assay [1], 11.8 µM (active) in assay [6], 23.5 µM (active) in [8] and 26.4 µM (active) in assay [7]. For the same molecule, the Potency entry in [3] was “inactive”.
Consider `O=C(Nc1cccc2c(=O)cc(-c3nn[nH]n3)oc12)c1ccc(OCCCCc2ccccc2)cc1`, for which the Potency is 18.7 µM (active) in assay [1], 20.9 µM (active) in assay [3] and 14.8 µM (active) in assay [6]. Moreover, the Potency entry in assay [5] is “inactive”.
With `NS(=O)(=O)c1cc(Cl)c(Cl)c(S(N)(=O)=O)c1`, the Potency entry in [1], in [3], in [4], in [5] and in [7] was “inactive” throughout. The Potency in [8] was 18.7 µM (active).
As for `C[C@@H]1[C@H](O)[C@@H](C)C=CC=CC=CC=CC=CC=CC=C[C@H](O[C@@H]2O[C@H](C)[C@H](O)[C@H](N)[C@@H]2O)C[C@@H]2O[C@](O)(C[C@@H](O)C[C@@H](O)[C@H](O)CC[C@@H](O)C[C@@H](O)CC(=O)O[C@H]1C)C[C@H](O)[C@@H]2C(=O)O`, the Potency in assay [1] is 3.32 µM (active); in assay [2] it was 2.09 µM (active). Moreover, the Potency entry in [7] is “inactive”.
